# Assay results as given in paper PMC4336329 (PLoS ONE, 2015).
# In all, about 310,000 compounds went through this assay and about 14,000 (4.5%) showed an effect of 50% or more. The effect is printed as a negative number. This excerpt belongs to a sample that is enriched for strong results.
# Target: human ether-à-go-go-related gene (hERG) potassium channel (human, UniProt Q12809)
# Test: primary screen, population patch clamp on CHO cells stably expressing hERG; higher = less effect of the substance
# 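Also: peak tail current of the secondary pulse compared with the same well before compound.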
# Chain of human ether-à-go-go-related gene (hERG) potassium channel (Q12809 whole entry, looked up): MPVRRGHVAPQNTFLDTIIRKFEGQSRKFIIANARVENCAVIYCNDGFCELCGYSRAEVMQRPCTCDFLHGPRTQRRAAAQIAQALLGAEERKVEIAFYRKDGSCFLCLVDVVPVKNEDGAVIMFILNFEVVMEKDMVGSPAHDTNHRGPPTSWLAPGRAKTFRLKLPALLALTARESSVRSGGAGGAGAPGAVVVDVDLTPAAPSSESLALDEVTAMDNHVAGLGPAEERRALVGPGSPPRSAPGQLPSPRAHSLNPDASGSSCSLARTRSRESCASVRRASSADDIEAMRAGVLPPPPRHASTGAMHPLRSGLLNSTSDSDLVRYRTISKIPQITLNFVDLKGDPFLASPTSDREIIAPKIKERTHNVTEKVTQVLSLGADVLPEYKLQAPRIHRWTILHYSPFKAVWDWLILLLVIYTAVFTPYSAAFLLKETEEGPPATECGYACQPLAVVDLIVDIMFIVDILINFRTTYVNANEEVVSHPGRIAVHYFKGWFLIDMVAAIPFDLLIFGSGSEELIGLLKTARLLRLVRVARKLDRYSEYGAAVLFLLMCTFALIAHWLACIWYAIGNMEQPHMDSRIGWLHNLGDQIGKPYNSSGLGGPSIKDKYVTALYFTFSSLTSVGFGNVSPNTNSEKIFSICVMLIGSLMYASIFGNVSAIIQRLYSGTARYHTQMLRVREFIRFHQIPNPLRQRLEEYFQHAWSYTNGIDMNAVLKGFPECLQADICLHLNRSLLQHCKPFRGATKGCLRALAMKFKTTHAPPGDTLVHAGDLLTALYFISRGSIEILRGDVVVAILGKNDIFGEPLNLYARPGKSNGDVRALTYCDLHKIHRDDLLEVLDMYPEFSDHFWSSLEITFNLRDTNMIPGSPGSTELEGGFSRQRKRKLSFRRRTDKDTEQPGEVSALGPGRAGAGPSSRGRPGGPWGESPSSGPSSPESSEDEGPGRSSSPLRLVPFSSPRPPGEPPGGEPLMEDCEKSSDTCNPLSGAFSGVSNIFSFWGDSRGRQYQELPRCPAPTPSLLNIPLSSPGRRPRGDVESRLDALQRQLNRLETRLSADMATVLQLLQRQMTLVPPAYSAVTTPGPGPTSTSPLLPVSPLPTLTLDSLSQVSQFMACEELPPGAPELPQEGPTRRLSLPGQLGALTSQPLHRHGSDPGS
row,Compound,"hERG current change (%, negative = inhibition) at 10uM [%]"
1,Cn1c(Sc2ccc(C(F)(F)F)cc2[N+](=O)[O-])nnc1-c1ccccc1,-62.8
2,COc1cccc(NC(=O)CSc2nnc3c(n2)[nH]c2ccc(C)cc23)c1,8.36
3,O=C1CC(c2cccc([N+](=O)[O-])c2)c2c(ccc3ccccc23)N1 (stereo not shown),10.3
4,COc1ccc(C(CNC(=O)COc2ccccc2OC)N2CCCCC2)cc1 (stereo not shown),-19.5
5,Cc1ccc(NC(=O)CCN2C(=O)C3C4CCC(C4)C3C2=O)cc1[N+](=O)[O-] (stereo not shown),-0.749
6,Cc1ccc(-c2cn(-c3ccccc3)c3[n+]2CCCS3)cc1.[Br-],-29.1
7,O=C(c1nc(SCc2ccc([N+](=O)[O-])cc2)n2ccccc12)C(F)(F)F,-71.1
8,CC(=O)N(Cc1nc2sc(C)c(C)c2c(=O)[nH]1)C1CCCC1,21.8
9,CCNC(=S)Nc1cc(OCC)c(NC(=O)c2ccco2)cc1OCC,-1.82
10,COc1cc(-c2nnc3sc(C4CCCCC4)nn23)cc(OC)c1OC,-43.7
11,COc1ccc(S(=O)(=O)N2CCOC23CCN(S(=O)(=O)c2ccccc2)CC3)cc1,8.72
12,Clc1ccc(-c2nc3nc4ccccc4nc3n2Cc2ccco2)cc1,-12.3
13,COc1ccc(C)cc1NC(=O)C(Sc1nnc2ccccn12)c1ccccc1 (stereo not shown),-67.7
14,COc1ccccc1C(=O)Nc1ccc2c(c1)nc(CN1CCN(C(C)=O)CC1)n2C,-80
15,FC(F)(F)c1cccc(Nc2nc(N3CCCC3)nc(N3CCCC3)n2)c1,23.7
16,COC(=O)c1cccnc1SCc1ccccc1,-14.9
17,COc1ccc(NS(=O)(=O)c2ccc(Oc3ncccn3)cc2)cc1,3.85
18,Br.CCn1c(=N)n(CC(=O)C23CC4CC(CC(C4)C2)C3)c2ccccc21,-32.3
19,O=C(Nc1ccnn1C1CCN(Cc2cccnc2)CC1)c1ccccc1Cl,-37.1
20,CCc1ccc(CN2CCCC(CNS(=O)(=O)c3ccc(OC)cc3)C2)cc1 (stereo not shown),-69.8
21,CCN(CC)CCn1c(N)nc2ccccc21.Cl,15.4
22,CCN(CC)CCCNC(=O)c1cc2c(-c3cccc(OC)c3)nn(C)c2s1,-44.7

row,Compound,"hERG current change (%, negative = inhibition) at 10uM [%]"
1,CCOC(=O)C1CCN(C2=NC(=O)/C(=C/c3ccccc3OC)S2)CC1,-22.9
2,O=C(CNC(=O)c1cccs1)Nc1ccncc1,8.67
3,CCCCn1c(=O)[nH]c(=O)c2c1nc(-c1ccccc1F)n2Cc1ccccc1OC,11.5
4,COc1cccc(NC(=O)CCC(=O)Nc2ccc3nc(N4CCOCC4)cc(C)c3c2)c1,23.4
5,CCOC(=O)N1CCN(Cc2nc3cc([N+](=O)[O-])ccc3n2C)CC1,-24.5
6,N=C(N)Cc1ccccc1Sc1ccccc1.O=C(O)/C=C\C(=O)O,-1.09
7,Cl.ClC(CCN1CCN(Cc2ccccc2)CC1)c1ccccc1 (stereo not shown),-20.6
8,CC(C)Cc1nnc(NC(=O)C2CCN(C(=O)c3ccc(Cl)cc3)CC2)s1,-29.2
9,COc1ccc(N2CCN(CCCNC(=O)CCCn3c(=O)[nH]c4ccsc4c3=O)CC2)cc1,-9.7
10,CCN(CC(=O)Nc1ccc(NC(C)=O)cc1)C(=O)c1cccc(-n2cccc2)c1,0.603
11,CCc1cc2c3c(c1)C1(C(=O)N3C(C)(C)CC2C)C(C#N)=C(N)N2C(=C1C#N)Nc1ccccc12 (stereo not shown),-1.49
12,CN(Cc1ccc(-n2cccn2)cc1)Cc1cn(C)nc1-c1ccccc1F,-74.9
13,C=CCNC(=S)/N=C/c1c(O)[nH]c(=O)[nH]c1=O,-52.8
14,O=C(Nc1ccc(F)cc1)c1cccc(C(=O)Nc2ccc(F)cc2)c1,-28.4
15,COc1ccc(C(C(=O)NC2CCCCC2)N2CCC3(CC2)OCCO3)cc1 (stereo not shown),-8.32
16,CN(CC(=O)NC(=O)NCc1ccco1)Cc1nc2ccccc2c(=O)[nH]1,-3.41
17,O=C(NCc1ccc(OC(F)(F)F)cc1)C1CC(c2ccccc2[N+](=O)[O-])=NO1 (stereo not shown),-68.3
18,NS(=O)(=O)c1ccc(CCNc2nc3c(-c4cccc(F)c4)nnn3c3ccccc23)cc1,21.5
19,CCCCn1c(CN2CCN(C(=O)OCC)CC2)nc2c1c(=O)n(C)c(=O)n2C,-18.1
20,COC(=O)CCCC(=O)N1CCCC(C(=O)c2ccccc2SC)C1 (stereo not shown),-8.08
21,COc1ccc(CCN2C(=O)c3cccc4cccc(c34)C2=O)cc1OC,12.9
22,Cc1ccnc2nc(C(=O)Nc3ccc4c(c3)OCO4)nn12,-2.98

row,Compound,"hERG current change (%, negative = inhibition) at 10uM [%]"
1,Cc1ccc(C(=O)N/C(=C\c2ccc(Cl)cc2)C(=O)NCC2CCCO2)cc1 (stereo not shown),-49
2,COc1ccc(C(CNC(=O)COc2ccccc2C)N2CCCC2)cc1 (stereo not shown),-40.8
3,CN1CCN(C(=O)c2cnn(-c3ccccc3)c2NC(=O)c2ccc(Br)cc2)CC1,-81.4
4,CC(C)Oc1ccc(C(=O)NN2C(=O)NC3(CCCCC3)C2=O)cc1,1.38
5,COc1cc(NS(=O)(=O)c2ccc(NC(=O)/C(=C\c3ccccc3OC)NC(=O)c3ccccc3)cc2)nc(OC)n1,26.5
6,Cc1cc(NC(=O)CSc2ncnc3c2cnn3-c2ccccc2)no1,-10.8
7,COc1ccccc1N1CCN(C(=O)c2cc(C(=O)N3CCN(c4ccccc4OC)CC3)cc([N+](=O)[O-])c2)CC1,-0.436
8,C=CCn1cccc(C(=O)Nc2cc(OC)ccc2OC)c1=O,1.46
9,CC(C)CN(C(=O)COc1ccc(Br)cc1C=O)C1CCS(=O)(=O)C1 (stereo not shown),-25.4
10,O=C(COc1ccccc1)N1CCN(c2ccccc2)CC1,-3.1
11,CN(C)C1=NCCN1CCc1ccc(F)cc1,-9.03
12,CN(C)C=O.Cc1ccc(S(=O)(=O)N(C)C)cc1NC(=S)Nc1ccc2[nH]c(=O)[nH]c2c1,76.2
13,Cc1ccc(NC(=O)CCN2C(=O)C3CCCCC3C2=O)c(O)c1 (stereo not shown),11.9
14,O=C(CNC(=O)c1ccc(OC(F)F)cc1)NCC1(N2CCOCC2)CCCCC1,-68.5
15,NC(=O)[C@@H]1CCCN1Cc1nc(-c2ccc(C(F)(F)F)cc2)no1,-5.68
16,CCOC(=O)C1(CCc2ccccc2)CCN(C(C)CSC)CC1 (stereo not shown),-66.6
17,CCN1CCN(P2(=O)C=C(c3ccccc3)OC(c3ccccc3)=C2)CC1,-77.9
18,O=C(O)C(=O)O.OC(CNC1CCCc2ccccc21)COc1ccc2ccccc2c1 (stereo not shown),-72.3
19,COc1ccc(Cc2ccc(OC)c(N)c2)cc1N,-52.6
20,COc1cc(-c2noc(CCCC(=O)NCc3ccco3)n2)cc(OC)c1OC,-12.1
21,O=C(CN1CCOCC1)Nc1ccccc1NC(=O)C1CCN(c2ncccn2)CC1,9.55
22,O=C(O)CCN(CC(=O)c1ccc(Cl)cc1)S(=O)(=O)c1ccc([N+](=O)[O-])cc1,-13.7

row,Compound,"hERG current change (%, negative = inhibition) at 10uM [%]"
1,CC(C)C(=O)Nc1ccc(N2CCN(C)CC2)c(F)c1,14.2
2,CS(=O)(=O)N(CC(=O)N1CCCCC1)c1cccc(F)c1,13
3,CNCc1ccccc1OCc1ccc(F)cc1.Cl,-7.08
4,O=C(O)c1ccc2c(c1Sc1ccccc1)C(=O)c1ccccc1C2=O,-4.82
5,COCCNC(=O)C1CC(=O)N(c2ccc(OC)cc2)C1c1ccc(OC)cc1 (stereo not shown),9.03
6,O=C1CCC(C(=O)N(CCO)Cc2ccccc2)CN1CC1CCCCC1 (stereo not shown),11.7
7,CCOC(=O)N1CCC(N2C(=O)c3ccccc3C2Nc2cc(Cl)c(OC)cc2OC)CC1 (stereo not shown),-45.5
8,CCOc1ccccc1C(=O)Nc1nnc(C(C)C)s1,-1.92
9,COc1ccc(-n2cc(-c3ccccc3)[n+]3c2CCCCC3)cc1.[Br-],-19.3
10,CCN1CCC(N2CCN(c3ccccc3OC)CC2)CC1,11.7
11,C=CCn1c(SCC(=O)NC2CC2)nc2sc(CC)cc2c1=O,-54.6
12,Cc1ccccc1-n1ncc2c1CC(C)(C)CC2NC(=O)CCC1=NNC(=O)CC1 (stereo not shown),-75.9
13,CC1CCN(C2=NC(=O)/C(=C/c3ccc(O)cc3)S2)CC1,-24.7
14,CC1CN(C(c2cccs2)c2sc3ncnn3c2O)CC(C)O1 (stereo not shown),19.5
15,CC(C)Nc1nnc(SCC(=O)N2CCN(C(=O)c3ccco3)CC2)s1,-2.72
16,CCOC(=O)c1cnc2ccc(C(=O)OC)cc2c1NCCCN1CCOCC1,-60.5
17,CCOC(=O)C1(Cc2cccc(OC)c2)CCN(Cc2cccn2-c2nccs2)CC1,-72
18,CCN1CCN(c2ccc(S(=O)(=O)N3CCCCC3)cc2NC(=O)Cc2ccccc2)CC1,-33.5
19,CCOC(=O)CNC(=O)CSc1ccc(-c2nc3ccccc3[nH]2)cn1,-6.35
20,COc1ccccc1CN1CCN(C(=O)c2cccc3ccccc23)CC1,3.48
21,Br.COc1ccc(-c2nc3n(c2C)CCC3)cc1,-6.52
22,Cc1c(C)c2cc(Cl)c(OCC(=O)NCCCn3ccnc3)cc2oc1=O,-2.59
